This is an account of results in PubChem BioAssay (EPA / NIEHS).

Records with an inconclusive call do not appear. Activity calls are given as the source filed them. Rule for the calls: active = hit-call score of the fitted dose curve at least 0.9, where 1 is the maximum; inconclusive = response in the unintended direction; inactive = score below 0.9.

A short description of this experiment: ATG_Hpa5_TRANS: Attagene TRANS-FACTORIAL HepG2 Assay for human GAL4-Hpa5 Hepatocyte Transcription Factor Basal Promoter (AID 2282975).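 Note: hits are increases in reporter mRNA over DMSO baseline.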 The following applies: HepG2 Attagene GAL4-Hpa5 transcription reporter. The method, then:
ATG_TRANS is a cell-based, multiplexed-readout assay that uses HepG2, a human liver cell line, with measurements taken at 24 hours after chemical dosing in a 24-well plate.ATG_Hpa5_TRANS is one of 30 assay component(s) measured or calculated from the ATG_TRANS assay. It is designed to make measurements of mRNA induction, a form of inducible reporter, as detected with fluorescence intensity signals by Reverse transcription polymerase chain reaction (RT-PCR) and Capillary electrophoresis technology.Data from the assay component ATG_Hpa5_TRANS was analyzed into 1 assay endpoint. This assay endpoint, ATG_Hpa5_TRANS, was analyzed in the positive analysis fitting direction relative to DMSO as the negative control and baseline of activity. Using a type of inducible reporter, measures of mRNA for gain-of-signal activity can be used to understand the background control at the transcription factor-level as they relate to the gene . Furthermore, this assay endpoint can be referred to as a secondary readout, because this assay has produced multiple assay endpoints where this one serves a background control function. To generalize the intended target to other relatable targets, this assay endpoint is annotated to the background measurement intended target family, where the subfamily is internal marker.
Human liver HepG2 cells are transiently transfected with multiple reporter transcription units (MRTUs) in 6-well plates using FuGene 6 reagent (Roche; 3 ml FuGene/1 mg DNA). The MRTU constructs are regulated by a cis-regulating element (promoter). […] A major difference between the CIS and TRANS system is that in CIS activities of endogenous TFs are measured, whereas the TRANS assay evaluates changes in activities of exogenous, chimeric NR-Gal4 proteins. […] At the end of 24 hour incubation, total RNA was isolated using TriZol reagent (Invitrogen). The isolated RNA is then reverse-transcribed using oligo(dT) primer and Mo-MLV reverse transcriptase (Invitrogen) with DNAse I (Ambion) treatment for 30 min. The one-tenth of the produced cDNA was amplified by PCR using Taq DNA polymerase (Invitrogen) and two reporter sequence-specific primers. The PCR products were fluorescently labeled by primer extension with 6-arboxyfluorescein (6-FAM) 5'-labeled reporter sequence-specific primer (2 min at 95 C, 20 s at 68 C and 10 min at 72 C) and these products were digested with 5U of HpaI (New England Biolabs) for 2h at 37 C. The fragments were purified using Qiaquick PCR columns (Qiagen), analyzed on an ABI 3130xL genetic analyzer (Applied Biosystems) with peak positions identified by using a set of X-rhodamine (ROX)-labeled MapMarker1000 molecular weight standards (BioVentures). The raw capillary electrophoresis data was processed using Attagraph software (Attagene).
Consider `CCC(C)Nc1c([N+](=O)[O-])cc(C(C)(C)C)cc1[N+](=O)[O-]` (stereo unspecified), for which the compound was classed as inactive.

Consider `CCN(CC)C(=O)SCc1ccc(Cl)cc1`, for which the outcome was inactive.

Turning to `CNC(=O)CSP(=S)(OC)OC`, the call was inactive.

On to `CCCN(CCC)c1c([N+](=O)[O-])cc(C(F)(F)F)cc1[N+](=O)[O-]`, for which the compound was called inactive.

Consider `Cc1[nH]c(=O)n(C(C)(C)C)c(=O)c1Cl`, for which the call was inactive.

For the compound `O=C1c2ccccc2C(=O)N1SC(Cl)(Cl)Cl`, the call was inactive.

Regarding `O=S(=O)(O)C(F)(F)C(F)(F)C(F)(F)C(F)(F)C(F)(F)C(F)(F)C(F)(F)C(F)(F)F`, the call was inactive.

With `CCC(C)(NC(=O)c1cc(Cl)c(C)c(Cl)c1)C(=O)CCl` (stereo unspecified), the call was inactive.

On to `C[C@H]1[C@H](c2ccc(Cl)cc2)SC(=O)N1C(=O)NC1CCCCC1`, for which the call was inactive.

As to `O=C(O)CCCOc1ccc(Cl)cc1Cl`, the result was inactive.

For the compound `O=[N+]([O-])c1c(Cl)c(Cl)c(Cl)c(Cl)c1Cl`, the result was inactive.

With `CCOc1nc(NC)nc(NC(=O)NS(=O)(=O)c2ccccc2C(=O)OC)n1`, the outcome was inactive.

As for `CC1(C)C(C=C(Cl)Cl)C1C(=O)OC(C#N)c1ccc(F)c(Oc2ccccc2)c1` (stereo unspecified), the compound was called inactive.

For `CNC(=O)Oc1cccc(N=CN(C)C)c1`, the compound was classed as inactive.

With `CCCN(CCOc1c(Cl)cc(Cl)cc1Cl)C(=O)n1ccnc1`, the compound was called inactive.

As for `CCc1ccc(C(=O)NN(C(=O)c2cc(C)cc(C)c2)C(C)(C)C)cc1`, the outcome was inactive.

Turning to `CC[C@H](C)[C@H]1O[C@]2(C=C[C@@H]1C)C[C@@H]1C[C@@H](C/C=C(\C)[C@@H](O[C@H]3C[C@H](OC)[C@@H](O[C@H]4C[C@H](OC)[C@@H](O)[C@H](C)O4)[C@H](C)O3)[C@@H](C)/C=C/C=C3\CO[C@@H]4[C@H](O)C(C)=C[C@@H](C(=O)O1)[C@]34O)O2` (tested in a mixture with another compound), the result was inactive.

Turning to `N#Cc1c(Cl)c(Cl)c(Cl)c(C#N)c1Cl`, the compound was classed as inactive.

Turning to `COP(=S)(OC)Oc1ccc(SC)c(C)c1`, the compound was classed as inactive.

As for `CC(C)(C)C(O)C(Oc1ccc(Cl)cc1)n1cncn1` (stereo unspecified), the outcome was inactive.

As to `O=C(O)COc1ccc(Cl)cc1Cl`, the call was inactive.

Take `ClC1C(Cl)C(Cl)C(Cl)C(Cl)C1Cl` (stereo unspecified): the outcome was inactive.

Take `COc1nn(CSP(=S)(OC)OC)c(=O)s1`: the outcome was inactive.

Take `CCC(C)(C)C(=O)OC1=C(c2ccc(Cl)cc2Cl)C(=O)OC12CCCCC2`: the compound was called inactive.

Regarding `O=[N+]([O-])/N=C1\NCCN1Cc1ccc(Cl)nc1`, the compound was classed as inactive.

On to `C#CCN1C(=O)COc2cc(F)c(N3C(=O)C4=C(CCCC4)C3=O)cc21`, for which the compound was called inactive.
